Data on 16 compounds can be found in PubChem BioAssay (NCATS).

A short description of experiment [1]: Quantitative High-Throughput drug screen in 47 multiple myeloma cell lines against the NCATS MIPE library collection: VP6_DJ cell viability assay (AID 1919867). Note: nearly all actives have a fitted effect of over 40% in size. The gist of the method: (§1)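 Readout: median RLU from CellTiter-Glo after 5 min at room temperature. Preceding step was 48 h drug treatment of 500 cells/well at 37 °C, 5% CO2, with DMSO-only and media-only control wells.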

Experiment [2] can be described thus: Quantitative High-Throughput drug screen in 47 multiple myeloma cell lines against the NCATS MIPE library collection: PE2_PLB cell viability assay (AID 1919869). Note: nearly all actives have a fitted effect of over 35% in size. The gist of the method:
as §1

Experiment [3] is described as follows: Quantitative High-Throughput drug screen in 47 multiple myeloma cell lines against the NCATS MIPE library collection: PCM6_Riken cell viability assay (AID 1919870). Note: nearly all actives have a fitted effect of over 30% in size. The gist of the method: as §1
The nature of experiment [4]: Quantitative High-Throughput drug screen in 47 multiple myeloma cell lines against the NCATS MIPE library collection: OPM2_DSMZ cell viability assay (AID 1919872). Note: nearly all actives have a fitted effect of over 30% in size. The gist of the method:
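Myeloma cells (500 per well) were exposed to MIPE 4.0 compounds by pin transfer and incubated 48 hours at 37C, 5% CO2. Viability was read as ATP by CellTiter-Glo luminescence, normalised to DMSO (100%) and media-only (0%) wells.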

A short description of experiment [5]: Quantitative High-Throughput drug screen in 47 multiple myeloma cell lines against the NCATS MIPE library collection: XG1_PLB cell viability assay (AID 1919866). Note: nearly all actives have a fitted effect of over 35% in size. The procedure, abridged: as §1
Experiment [6] is described as follows: Quantitative High-Throughput drug screen in 47 multiple myeloma cell lines against the NCATS MIPE library collection: RPMI8226_ATCC cell viability assay (AID 1919871). Note: nearly all actives have a fitted effect of over 30% in size. The procedure, abridged:
as §1

Experiment [7] in a line: Quantitative High-Throughput drug screen in 47 multiple myeloma cell lines against the NCATS MIPE library collection: XG6_PLB cell viability assay (AID 1919865). Note: nearly all actives have a fitted effect of over 40% in size. The gist of the method: as §1
Experiment [8] in a line: Quantitative High-Throughput drug screen in 47 multiple myeloma cell lines against the NCATS MIPE library collection: UTMC2_PLB cell viability assay (AID 1919868). Note: nearly all actives have a fitted effect of over 55% in size. The procedure, abridged: as §1

Records with an inconclusive call do not appear. Calls of active or inactive are those of the source. Calls come from the whole dose curve; as a rule, active = well fitted cell-killing curve with a large enough effect; inconclusive = small, poorly fitted or top-dose-only effect, or effect the other way; inactive = no such curve, though single readings can be large or run the other way.
Potency is the fitted concentration of half-maximal effect.

Turning to `O=c1c(-c2ccc(O)cc2)coc2cc(O)cc(O)c12`, the Potency was 5.9 µM (active) in experiment [1] and 7.43 µM (active) in experiment [3]. Besides, the Potency result in experiment [2] and in experiment [4] was “inactive” throughout.
On to `Cc1cnc(C(=O)NCCc2ccc(S(=O)(=O)NC(=O)NC3CCCCC3)cc2)cn1`, for which the Potency in experiment [5] was 20.9 µM (active); in experiment [2], 14.8 µM (active); in experiment [3], 16.6 µM (active); in experiment [6], 16.6 µM (active). For the same compound, in experiment [4], the Potency entry was “inactive”.
Take `CN1C2CCC1CC(OC(=O)C(CO)c1ccccc1)C2` (configuration not stated): the Potency result in experiment [7], in experiment [5], in experiment [8], in experiment [2], in experiment [3] and in experiment [4] was “inactive” in each case.
Take `O=C(c1ccc(OCCN2CCCCC2)cc1)c1c(-c2ccc(O)cc2)sc2cc(O)ccc12`: the Potency in experiment [7] is 20.9 µM (active); in experiment [1] it was 16.6 µM (active); in experiment [3], 18.7 µM (active); in experiment [6] it was 14.8 µM (active).
Regarding `NCCCCCC(=O)O`, the Potency result in experiment [7], in experiment [5], in experiment [8], in experiment [2], in experiment [3] and in experiment [4] was “inactive” each time.
On to `COC(=O)Nc1nc2ccc(C(=O)c3cccs3)cc2[nH]1`, for which the Potency was 0.0209 µM (active) in experiment [8], 0.0235 µM (active) in experiment [2], 0.526 µM (active) in experiment [6] and 0.0118 µM (active) in experiment [4].
On to `Nc1nnc(-c2cccc(Cl)c2Cl)c(N)n1`, for which the Potency in experiment [7] was 9.35 µM (active); in experiment [5] it was 16.6 µM (active). Also, the Potency result in experiment [8] and in experiment [4] was “inactive” each time.
As to `NC(CO)C(=O)NNCc1ccc(O)c(O)c1O` (configuration not stated), the Potency result in experiment [7], in experiment [5] and in experiment [3] was “inactive” in each case. For the same compound, in experiment [4], the Potency is 18.7 µM (active).
With `Fc1ccc([C@@H]2CCNC[C@H]2COc2ccc3c(c2)OCO3)cc1`, the Potency result in experiment [5] and in experiment [3] was “inactive” in each case. In addition, the Potency in experiment [4] was 18.7 µM (active).
Consider `CN(C)CCOC(c1ccccc1)c1ccccc1`, for which the Potency in experiment [5] is 7.43 µM (active); in experiment [1], 6.62 µM (active); in experiment [8] it was 10.5 µM (active); in experiment [2], 7.43 µM (active); in experiment [3] it was 8.33 µM (active). Further, the Potency result in experiment [4] is “inactive”.
As to `Clc1ccc2nsnc2c1NC1=NCCN1`, the Potency result in experiment [7], in experiment [5], in experiment [1], in experiment [8], in experiment [3] and in experiment [4] was “inactive” each time.
With `COc1ccccc1OCCNCC(O)COc1cccc2[nH]c3ccccc3c12` (configuration not stated), the Potency in experiment [5] was 18.7 µM (active); in experiment [3], 16.6 µM (active). The Potency entry in experiment [2] and in experiment [4] was “inactive” each time.
On to `Cc1ccc(-c2cc(C(F)(F)F)nn2-c2ccc(S(N)(=O)=O)cc2)cc1`, for which the Potency result in experiment [2] and in experiment [4] was “inactive” in each case.
Turning to `CC12CC3CC(C)(C1)CC(N)(C3)C2`, the Potency in experiment [7] was 20.9 µM (active); in experiment [5], 23.5 µM (active); in experiment [1], 18.7 µM (active); in experiment [3], 20.9 µM (active). Also, the Potency result in experiment [4] was “inactive”.
Turning to `CN(C)c1nc(N(C)C)nc(N(C)C)n1`, the Potency result in experiment [5], in experiment [8], in experiment [2] and in experiment [4] was “inactive” in each case.
On to `C[C@@H]1CC(=O)NN=C1c1ccc(NN=C(C#N)C#N)cc1`, for which the Potency in experiment [7] was 23.5 µM (active); in experiment [5] it was 18.7 µM (active); in experiment [1], 18.7 µM (active); in experiment [2], 14.8 µM (active); in experiment [3], 18.7 µM (active).
